Source: PubChem BioAssay (Broad Institute)
Rows were chosen to be rich in hits. Some 3.1% of all compounds tested hit in one or more screens of this group.
RAD54 branch = inhibitors of human RAD54 branch migration, primary screen, biochemical, fluorescence, single point. DNA repair and recombination protein RAD54-like (Homo sapiens), Q92698. 360,000 tested, 0.14% active. RAD54 Holliday junction branch migration, FAM/BHQ fluorescence. inhibition, % at 10.4 µM;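 active means mean normalized replicate activity at least 40 and at least half of replicates scoring 40 or more; inconclusive means only one of the two criteria met; inactive means mean below 40 and under half of replicates reaching 40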;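 further: inhibitors cause a drop in the FAM fluorescence signal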
dFosB act = activators of delta FosB homodimer, primary screen, biochemical, fluorescence polarization, TAMRA-CDK5 oligo, single point; purified delta FosB; percent of positive-control signal above neutral wells; activation, % at 25 µM; 340,000 tested, 0.99% active; AID 493131, 2011;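 active means mean activation above about 17%, with every replicate also reaching it, limit read from the data, passing the limit was not always enough; inconclusive means only one of the two conditions met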
Target sequence (P13346 whole entry, looked up): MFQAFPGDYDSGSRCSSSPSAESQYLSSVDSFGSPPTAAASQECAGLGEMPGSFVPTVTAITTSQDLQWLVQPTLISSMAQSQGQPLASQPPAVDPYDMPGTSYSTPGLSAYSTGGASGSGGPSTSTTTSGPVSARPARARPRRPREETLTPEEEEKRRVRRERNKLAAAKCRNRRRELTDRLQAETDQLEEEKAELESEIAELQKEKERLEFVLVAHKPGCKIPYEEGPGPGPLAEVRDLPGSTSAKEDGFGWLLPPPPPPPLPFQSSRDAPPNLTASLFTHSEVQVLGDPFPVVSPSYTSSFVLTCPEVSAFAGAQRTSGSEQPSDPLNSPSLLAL
RAD52 inh = RAD52 DNA annealing inhibitors, primary screen, biochemical, FRET, single point, set 2. AID 651710, 2012. inhibition, % at 18.7 µM. recombinant RAD52 DNA annealing, FRET fluorescence. 360,000 tested, 0.46% active. DNA repair protein RAD52 homolog (Homo sapiens), P43351;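 active means every replicate showing at least 50% inhibition; inconclusive means mean inhibition at least 50% but not in every replicate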
Target sequence (P43351 whole entry, looked up): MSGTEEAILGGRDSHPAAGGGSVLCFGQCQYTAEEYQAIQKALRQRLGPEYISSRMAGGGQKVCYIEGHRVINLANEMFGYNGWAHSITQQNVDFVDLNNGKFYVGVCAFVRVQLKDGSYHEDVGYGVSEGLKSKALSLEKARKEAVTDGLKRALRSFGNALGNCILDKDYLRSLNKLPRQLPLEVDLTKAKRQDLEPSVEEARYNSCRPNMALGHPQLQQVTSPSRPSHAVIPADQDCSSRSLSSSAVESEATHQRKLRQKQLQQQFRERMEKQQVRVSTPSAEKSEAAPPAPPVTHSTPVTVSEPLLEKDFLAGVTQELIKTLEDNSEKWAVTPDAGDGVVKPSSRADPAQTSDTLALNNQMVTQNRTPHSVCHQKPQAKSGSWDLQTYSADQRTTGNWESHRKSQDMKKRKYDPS
DENV2 CPE = inhibitors of DENV2 cytopathic effect, primary screen, cell-based, plate reader, single concentration. DENV2-infected cells, cytopathic effect rescue. CPE inhibition, % at 9.99 µM. 350,000 tested, 1.7% active; in the data active means CPE inhibition above about 20%, passing the limit was not always enough; inconclusive means no clear call, values can overlap the other calls; tested in BHK-21 cells
GSIS activator = GLuc luminescence reporter in INS-1E cells, primary screen for activators of glucose-dependent secretion of insulin; activation, % at 16.6 µM; AID 743287, 2014; INS-1E GLuc reporter insulin secretion, 2-3 h; 370,000 tested, 0.61% active;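 active means lowest replicate activation of at least 40%, so every replicate reaches that level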
AF4-AF9 inh = inhibitors of AF4 peptide binding to AF9, primary screen, biochemical, AlphaScreen, biotin-AF4 peptide, FLAG-AF9, single point. inhibition, % at 10 µM. 350,000 tested, 0.47% active. AID 651704, 2012. Protein AF-9 (Homo sapiens), P42568;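 active means every replicate reaching a set inhibition limit, whatever the replicate mean, cut at about 25% in these data; inconclusive means mean inhibition reaches that limit but some replicates miss it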
RAD52 DNA ctr = DNA-binding compounds via dye displacement, dose response, artefact control for RAD52 inhibitor project, biochemical, fluorescence polarization, cherry-pick. shares compounds with RAD52 inh. Salmon sperm DNA/acridine orange FP displacement. AC50, µM. 1,000 tested, 8% active. AID 652128, 2013;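 active means fitted half-maximal concentration for signal loss at or below twice the highest dose tested, in every separate run, actives reach about 64 µM in these data; inconclusive means runs disagree, or flat partial signal loss, or poor fit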
Large screens that a line does not name were inactive (follow-up assays come after a bar, where shown); ! = not confirmed by another sample.

CCN1CCN(Cc2ccc(NC(=O)c3cc(NC(=O)c4cnnc5ccccc45)cc(OC)c3)cc2C(F)(F)F)CC1	RAD52 inh 70! | RAD52 DNA ctr inactive
C[C@H](CO)N1C[C@H](C)[C@H](CN(C)C(=O)Nc2cccc3ccccc23)OCCCC[C@H](C)Oc2ccc(NC(=O)C3CCCCC3)cc2C1=O	DENV2 CPE inconclusive (no result: dFosB act)
CCCCOc1cc(C(=O)OCCN(CC)CC)ccc1N	RAD52 inh 85!, DENV2 CPE inconclusive (no result: GSIS activator) | RAD52 DNA ctr inactive
CCc1nc(N=C(N)N)nc2ccccc12	RAD52 inh 62.6 (no result: RAD54 branch, dFosB act, DENV2 CPE) | RAD52 DNA ctr inactive
COc1cc(CNC(C)(C)CO)cc(Br)c1OCc1ccc(Cl)cc1Cl	RAD52 inh 55.5, GSIS activator 176.1 (no result: RAD54 branch) | RAD52 DNA ctr inactive
COc1cccc(C2=CC(=O)C(C(C)(C)C)N2C(C)(C)C)c1 (stereo not drawn)	RAD52 inh 79.5, DENV2 CPE 41.4 | RAD52 DNA ctr inactive
CCCNC(=O)N1[C@@H]2CNC[C@H]1C2c1ccc(/C=C/c2ccccc2)cc1 (stereo partly drawn)	none (no result: RAD54 branch, dFosB act)
CCN1CCN(c2ccc(S(=O)(=O)N3CCCCC3)cc2NC(=O)c2ccccc2)CC1	none
CC1(C)CC(NC(=O)c2ccc(Cl)c(S(=O)(=O)N(Cc3ccccc3)c3ccccc3)c2)CC(C)(C)N1	RAD52 inh 51 | RAD52 DNA ctr inactive
O=C(NCC1CCCCC1)c1cccnc1Cl	none
CCCCNC(=S)Nc1ccc2nc(N3CCN(CC)CC3)cc(C)c2c1	RAD52 inh 57 | RAD52 DNA ctr inactive
NC1=NC[C@H](Cc2ccc(O)cc2)N1CCC12CC3CC(CC(C3)C1)C2	RAD52 inh 52.8 (no result: GSIS activator) | RAD52 DNA ctr inactive
CN(C[C@@H]1N[C@H](CO)[C@@H]1c1ccc(C2=CCCCC2)cc1)S(C)(=O)=O	none (no result: dFosB act, RAD52 inh, AF4-AF9 inh)
COc1ccccc1CN1[C@@H]2CN(C(=O)c3ccncc3)c3ccccc3[C@@H]2[C@@H]1CO	none (no result: dFosB act)
CCN1CCN(c2cc(C)c3cc(NC(=O)c4cccs4)ccc3n2)CC1	RAD52 inh 63, AF4-AF9 inh inconclusive | RAD52 DNA ctr inactive
COc1cc(C2=NOC(C(=O)Nc3cccnc3)C2)cc(OC)c1OC (stereo not drawn)	none
CCN1CCN(Cc2ccc(NC(=O)c3ccc(C)c(NC(=O)c4cccc5[nH]ccc45)c3)cc2C(F)(F)F)CC1	RAD52 inh 89!, DENV2 CPE inconclusive | RAD52 DNA ctr inactive
CCN(Cc1ccccc1)S(=O)(=O)c1ccc(C(=O)N(CCCN(C)C)c2nc3cc(C)cc(C)c3s2)cc1	DENV2 CPE 78 | RAD52 DNA ctr inactive
N/C(=N\OC(=O)COc1ccc(Cl)cc1Br)c1cccnc1	none (no result: RAD54 branch)
CC(=O)OC1C([N+]2(C)CCCCC2)C[C@H]2C3CC[C@H]4C[C@H](OC(C)=O)C([N+]5(C)CCCCC5)CC4(C)[C@H]3CCC12C (stereo partly drawn)	RAD52 inh 50.5 (no result: GSIS activator) | RAD52 DNA ctr inactive
Cc1ccc(-c2ccc3c(c2)O[C@@H](CN(C)C(=O)Nc2ccc(F)cc2)[C@@H](C)CN([C@H](C)CO)S3(=O)=O)cc1	none (no result: dFosB act)
Cc1cccc2nc(-c3ccccc3)c(-c3ccc(CN4CCC(c5nc6ccccc6[nH]5)CC4)cc3)nc12	RAD52 inh 59.9 (no result: RAD54 branch, dFosB act, AF4-AF9 inh) | RAD52 DNA ctr inactive
CN=C(C[N+](=O)[O-])NCCSCc1ccc(CN(C)C)o1	RAD52 inh 57 | RAD52 DNA ctr inactive
CCN(CC)CCCNC(=O)c1cc(Nc2ccc(OC)cc2OC)nc2ccccc12	none | RAD52 DNA ctr inactive
CC1(C)N=C(N)N=C(N)N1c1ccc(CCCCc2ccccc2)cc1	RAD52 inh 85 (no result: dFosB act) | RAD52 DNA ctr inactive
O=C(C1CCOCC1)N1CC2(C1)[C@@H](c1ccccc1)[C@@H](CO)N2Cc1ccc(Cl)cc1	none (no result: RAD54 branch, dFosB act)
CO[C@H]1CN(C)C(=O)c2ccc(NC(=O)C3CCOCC3)cc2OC[C@H](C)N(Cc2cccnc2)C[C@@H]1C	none (no result: RAD54 branch, dFosB act)
COc1nc(N=C(N)N)nc2ccc(C)cc12	RAD52 inh 79.2 (no result: RAD54 branch, dFosB act) | RAD52 DNA ctr inactive
CN1C(=O)c2cc(NC(=O)c3ccc(C(F)(F)F)cc3)ccc2OC[C@@H]2O[C@@H](CC(=O)NC3Cc4ccccc4C3)CC[C@@H]21	none (no result: dFosB act, RAD52 inh, DENV2 CPE, GSIS activator)
CCCN(C#N)c1nc(NCC)nc(NC(C)C)n1	none (no result: RAD52 inh, DENV2 CPE, GSIS activator, AF4-AF9 inh)
COc1ccc(/C=N\NC(=O)c2ccccc2F)cc1COc1ccc(F)cc1	none
CCN(CC)S(=O)(=O)c1ccc(/C=C/C(=O)OCC(=O)NC(=O)C2COc3ccccc3O2)cc1 (stereo not drawn)	none (no result: RAD54 branch)
CSC1SCC2C(=O)N(C)C(C(C)C)C(=O)OCC(NC(=O)c3cnc4ccccc4n3)C(=O)NC(C)C(=O)N(C)C1C(=O)N(C)C(C(C)C)C(=O)OCC(NC(=O)c1cnc3ccccc3n1)C(=O)NC(C)C(=O)N2C (stereo not drawn)	RAD52 inh 72 (no result: RAD54 branch) | RAD52 DNA ctr inactive
COCC(=O)Nc1ccc2c(c1)C(=O)N(C)C[C@H](OC)[C@@H](C)CN(C(=O)Cc1cccnc1)[C@H](C)CO2	none (no result: RAD54 branch, dFosB act, RAD52 inh, DENV2 CPE, AF4-AF9 inh)
Nc1ccn([C@@H]2O[C@H](CNCc3cccc4c3sc3ccccc34)[C@@H](O)[C@H]2O)c(=O)n1	RAD52 inh 54 (no result: dFosB act, GSIS activator) | RAD52 DNA ctr inactive
CCN(CC)CCOC(=O)c1ccc(N/C=C(/C#N)c2nc(-c3ccc(OC)c(OC)c3)cs2)cc1	dFosB act 164.9, RAD52 inh 70.3, GSIS activator 56.2 (no result: RAD54 branch) | RAD52 DNA ctr inactive
COC(=O)C1=CN(Cc2ccc(C)cc2)C=C(C(=O)OC)C1c1cc(OC)c(OC)c(OC)c1	RAD52 inh 95.2 | RAD52 DNA ctr inactive
Cc1cc(-c2onc(C)c2C(=O)N/N=C/c2ccccc2)no1	none (no result: RAD54 branch)
CCCC(=O)Nc1ccc2c(c1)OC[C@@H](C)N(Cc1cc(-c3ccccc3)on1)C[C@@H](C)[C@H](OC)CN(C)C2=O	none (no result: dFosB act)
COc1cc(/C=C/C(=O)OCC(=O)NCc2ccco2)ccc1OC(F)F	none
Cc1cccc2nc(-c3ccccc3)c(-c3ccc(CN4CCC(n5cc(-c6ccccc6)[nH]c5=O)CC4)cc3)nc12	RAD52 inh 61.9 (no result: RAD54 branch, dFosB act, AF4-AF9 inh) | RAD52 DNA ctr inactive
NC1(N2SC(S)=C3CCCC=C32)CCCCC1	RAD52 inh 86 (no result: RAD54 branch, dFosB act) | RAD52 DNA ctr inactive
C[C@@H]1CN([C@@H](C)CO)C(=O)c2c(c3ccccc3n2C)-c2ccccc2CO[C@H]1CN(C)S(=O)(=O)Cc1ccccc1	none (no result: dFosB act)
